Data: publication PMC5700166

Each sequence was assayed against GST-Hu-p50 (Homo sapiens, UniProt P19838 7-356) (assay: protein-binding microarray (PBM); PBM: ~300 nM protein, 6 mM HEPES pH 7.8, 80 mM KCl, 0.5 mM EDTA, 0.5 mM EGTA, 6% glycerol, 35 ng/ul poly-dIdC, 1% milk, 1 h, room temperature; Ap Aiptasia and Nv Nematostella (sea anemones) / Co Capsaspora / Aq Amphimedon (sponge) / Dm Drosophila / Hu human; RHD is the Rel homology domain; high values mean tight binding). Conditions: dsDNA, one strand shown.
Sequence of GST-Hu-p50 (P19838 7-356): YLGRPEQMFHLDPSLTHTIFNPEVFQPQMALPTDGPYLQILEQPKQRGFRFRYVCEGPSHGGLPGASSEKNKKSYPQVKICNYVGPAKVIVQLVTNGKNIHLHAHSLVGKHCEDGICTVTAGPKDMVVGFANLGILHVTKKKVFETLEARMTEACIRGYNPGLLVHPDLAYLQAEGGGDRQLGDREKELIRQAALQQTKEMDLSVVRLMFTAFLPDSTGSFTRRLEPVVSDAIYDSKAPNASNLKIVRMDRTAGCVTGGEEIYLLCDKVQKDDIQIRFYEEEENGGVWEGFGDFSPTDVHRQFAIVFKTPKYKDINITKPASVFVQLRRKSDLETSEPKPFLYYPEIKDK

Row | Sequence | binding signal [z-score]
1 | CCGATTAACATCAGGAACGTCCCTGATGTTAATCGGGTCTTGATTCGCTTGACGCTGCTG | 2.12
2 | CCGATTAACATCATTTCCCTTGATGATGTTAATCGGGTCTTGATTCGCTTGACGCTGCTG | 2.51
3 | CCGATTAACATCAAACACTCCCCTGATGTTAATCGGGTCTTGATTCGCTTGACGCTGCTG | 3.6
4 | CCGATTAACATCAGGGATTTCCATGATGTTAATCGGGTCTTGATTCGCTTGACGCTGCTG | 3.25
5 | CCGATTAACATCAGAAATTTACCTGATGTTAATCGGGTCTTGATTCGCTTGACGCTGCTG | 3.29
6 | CCGATTAACATCAGGGAATATAATGATGTTAATCGGGTCTTGATTCGCTTGACGCTGCTG | 2.29
7 | CCGATTAACATCAATTTTCCCAATGATGTTAATCGGGTCTTGATTCGCTTGACGCTGCTG | 3.18
8 | CCGATTAACATCACTTTACCCCCTGATGTTAATCGGGTCTTGATTCGCTTGACGCTGCTG | 3.42
9 | CCGATTAACATCAAACACCCCCCTGATGTTAATCGGGTCTTGATTCGCTTGACGCTGCTG | 4.57
10 | CCGATTAACATCAAAACTTCCCATGATGTTAATCGGGTCTTGATTCGCTTGACGCTGCTG | 2.96
11 | CCGATTAACATCAGGGGAGTAAATGATGTTAATCGGGTCTTGATTCGCTTGACGCTGCTG | 2.72
12 | CCGATTAACATCAGATATTTCCCTGATGTTAATCGGGTCTTGATTCGCTTGACGCTGCTG | 3.91
13 | CCGATTAACATCAATGTCGGTGGTGATGTTAATCGGGTCTTGATTCGCTTGACGCTGCTG | 1.95
14 | CCGATTAACATCAGGGACAAAAATGATGTTAATCGGGTCTTGATTCGCTTGACGCTGCTG | 2.61
15 | CCGATTAACATCAGGGAACTTTATGATGTTAATCGGGTCTTGATTCGCTTGACGCTGCTG | 3.66
16 | CCGATTAACATCACCGAATTTCCTGATGTTAATCGGGTCTTGATTCGCTTGACGCTGCTG | 2.56

Row | Sequence | binding signal [z-score]
17 | CCGATTAACATCAGGAATCCCTATGATGTTAATCGGGTCTTGATTCGCTTGACGCTGCTG | 1.89
18 | CCGATTAACATCAGGGGTTTACCTGATGTTAATCGGGTCTTGATTCGCTTGACGCTGCTG | 4.94
19 | CCGATTAACATCAAGTTTTCCCATGATGTTAATCGGGTCTTGATTCGCTTGACGCTGCTG | 3.3
20 | CCGATTAACATCAAGTAAATCCCTGATGTTAATCGGGTCTTGATTCGCTTGACGCTGCTG | 2.28
21 | CCGATTAACATCAGGGATATTTATGATGTTAATCGGGTCTTGATTCGCTTGACGCTGCTG | 2.35
22 | CCGATTAACATCAATATTTCCCATGATGTTAATCGGGTCTTGATTCGCTTGACGCTGCTG | 3.27
23 | CCGATTAACATCAAAGGTCCCCCTGATGTTAATCGGGTCTTGATTCGCTTGACGCTGCTG | 3.35
24 | CCGATTAACATCAACATGGGAATTGATGTTAATCGGGTCTTGATTCGCTTGACGCTGCTG | 1.37
25 | CCGATTAACATCATTGGGAAAAATGATGTTAATCGGGTCTTGATTCGCTTGACGCTGCTG | 2.4
26 | CCGATTAACATCAAGCACCCCCTTGATGTTAATCGGGTCTTGATTCGCTTGACGCTGCTG | 4.55
27 | CCGATTAACATCAGGGGGTAGGATGATGTTAATCGGGTCTTGATTCGCTTGACGCTGCTG | 2.97
28 | CCGATTAACATCAAATGACCCCCTGATGTTAATCGGGTCTTGATTCGCTTGACGCTGCTG | 2.89
29 | CCGATTAACATCAGGAAAACACCTGATGTTAATCGGGTCTTGATTCGCTTGACGCTGCTG | 4.77
30 | CCGATTAACATCAGGGGTTCCACTGATGTTAATCGGGTCTTGATTCGCTTGACGCTGCTG | 2.51
31 | CCGATTAACATCAAATAAATCCCTGATGTTAATCGGGTCTTGATTCGCTTGACGCTGCTG | 3.29
32 | CCGATTAACATCAGGGAAAGGTATGATGTTAATCGGGTCTTGATTCGCTTGACGCTGCTG | 2.11
